An excerpt weighted towards active compounds, which were near 3.4% of everything screened.
PKM2 act: qHTS Assay for Activators of Human Muscle isoform 2 Pyruvate Kinase. Pyruvate kinase PKM (Homo sapiens), P14618. purified PKM2, Kinase-Glo ATP luminescence, activation; response scale: 0% is enzyme alone, no compound. Potency, µM (doses to about 57.5 µM), for the others: at the highest dose activation, actives largely listed as activators. hit rate 0.34% among 260,000. AID 1631, 2009; also: % is scaled to controls: 0 for no effect and ±100 for the full control effect; nearly all actives have a fitted effect of over 55% in size
Target sequence (P14618 whole entry, looked up, canonical isoform): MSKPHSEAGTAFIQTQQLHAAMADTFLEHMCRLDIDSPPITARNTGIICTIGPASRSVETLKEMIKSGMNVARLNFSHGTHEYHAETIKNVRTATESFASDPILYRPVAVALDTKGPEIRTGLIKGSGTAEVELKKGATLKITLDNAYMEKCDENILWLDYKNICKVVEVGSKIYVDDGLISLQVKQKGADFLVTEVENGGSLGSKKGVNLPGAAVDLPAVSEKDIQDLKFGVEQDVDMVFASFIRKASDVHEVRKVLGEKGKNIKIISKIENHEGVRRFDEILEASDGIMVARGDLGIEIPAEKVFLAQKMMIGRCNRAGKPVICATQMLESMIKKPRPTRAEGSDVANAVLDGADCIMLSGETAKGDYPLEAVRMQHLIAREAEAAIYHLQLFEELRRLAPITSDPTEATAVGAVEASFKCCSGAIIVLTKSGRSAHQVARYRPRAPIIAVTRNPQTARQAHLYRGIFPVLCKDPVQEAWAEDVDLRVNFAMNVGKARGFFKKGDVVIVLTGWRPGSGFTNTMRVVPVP
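Purified hPK-M2 (>95%) run at intermediate activity with 0.1 mM ADP and 0.5 mM PEP in 50 mM imidazole pH 7.2, KCl, MgCl2; 1 h room temperature. ATP formed read by Kinase-Glo luminescence; normalized to uninhibited and no-enzyme controls.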
VDR inh: Inhibitors of the vitamin D receptor (VDR): qHTS; Vitamin D3 receptor (Homo sapiens), P11473; VDR-SRC2-3 peptide fluorescence polarization, 2 h; Potency, µM, for inactives: max response, negative = inhibition, actives largely listed as inhibitors; hit rate 0.93% among 400,000; also: % is scaled to controls: 0 for no effect and ±100 for the full control effect
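Fluorescence polarization assay measuring small-molecule disruption of VDR binding to the coregulator peptide SRC2-3. Compounds were pin-transferred (23 nl) into the reagent mix and incubated 2 h at room temperature before reading.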
GCN5L2 inh: qHTS Assay for Inhibitors of GCN5L2 | AID 504327, 2011 | Histone acetyltransferase KAT2A (Homo sapiens), Q92830 | GCN5L2 HAT assay, ThioGlo1 CoA-SH fluorescence | hit rate 0.21% among 390,000 | Potency, µM (doses to about 58.9 µM), without a hit: at the highest dose activity change, negative = inhibition, hits mostly inhibitors; also: % is scaled to controls: 0 for no effect and ±100 for the full control effect
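Titration-based screen in which CoA formation is detected via maleimide probe ThioGlo1 (50uM) turning fluorescent on thiol reaction; substrates H3(1-25) 75uM and acetyl-CoA 70uM, GCN5L2 20nM, 20 min incubation at room temperature.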
Mito fusion yeast: qHTS Assay for Small Molecule Inhibitors of Mitochondrial Division or Activators of Mitochondrial Fusion; S. cerevisiae fusion-defective mutant growth rescue, CellTiterGlo 48 h; Potency, µM (titrated, usually from 46.1 µM), without a hit: at the top dose growth rescue (activation), usual class: activators; hit rate 0.23% among 320,000; AID 485298, 2010; also: % of control where 0% means no effect; nearly all actives have a fitted effect of over 45% in size
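Read-out: ATP-based luminescence (CellTiterGlo, 10 min ambient) reporting growth of fusion-defective ts yeast after 48 hours at 37C on glycerol/ethanol YPEG medium in the presence of compound.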
PLK1 PBD inh: qHTS for Inhibitors of PLK1-PDB (polo-like kinase 1 - polo-box domain): Primary Screen. Serine/threonine-protein kinase PLK1 (Homo sapiens), P53350. Plk1 PBD binding of FITC phosphopeptide, fluorescence polarization. Potency, µM, without a hit: max response, negative = inhibition, most hits filed as inhibitors. hit rate 2.8% among 360,000; also: series mostly up to about 57 µM; % is scaled to controls: 0 for no effect and ±100 for the full control effect; nearly all actives have a fitted effect of over 65% in size
GLS inh: qHTS for Inhibitors of Glutaminase (GLS). Glutaminase kidney isoform, mitochondrial (Homo sapiens), O94925. GLS enzymatic activity, qHTS titration. Potency, µM (highest dose often 45.5 µM), for the others: at the highest dose activity change, negative = inhibition, usual class: inhibitors. hit rate 0.21% among 410,000. AID 624170, 2012; also: % is scaled to controls: 0 for no effect and ±100 for the full control effect
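Read-out is an Amplex red fluorescence increase coupled through glutamate oxidase and HRP, measured before and after 30 min room-temperature incubation. hKGA is in 45 mM KH2PO4 (pH 8.2) with 0.02% Tween-20; glutamine added as 1mM solution.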
Starred values were filed as active, the others as inactive; ? = inconclusive; / = not tested or not shown; ! = not confirmed by another sample. Calls follow the shape of the dose curve; as a rule, active = well fitted curve in the direction sought with a large enough effect; inconclusive = small, poorly fitted or top-dose-only effect, or another doubt; inactive = no such curve, though single readings can be large; an effect the other way counts as inactive or inconclusive. Potency is read from the fitted curve at half-maximal effect.

SMILES | PKM2 act | VDR inh | GCN5L2 inh | Mito fusion yeast | PLK1 PBD inh | GLS inh
CCOC(=O)C1=C(O)C(=O)NC(c2ccccc2)=C(OC2CCCCC2)C1 | 0% | 4% | 2% | 10µM* | 0% | -3%
COC(=O)N1C(=O)[C@@](Cc2ccccc2)(c2ccccc2)N1C(=O)OC | 0% | ? | 2% | -2% | 30µM* | -2%
Cc1ccc(NS(=O)(=O)c2ccc(NC(=O)c3ccc(-c4ccccc4)cc3)cc2)c(C)c1 | / | -16% | / | / | 24µM* | -20%
O=[N+]([O-])c1ccccc1S(=O)(=O)N1CCN(c2nc(-c3ccccc3)nc3ccccc23)CC1 | / | -10% | / | / | / | /
O=C(CSc1ncn[nH]1)c1ccco1 | -25% | -4% | -14% | -1% | 30µM* | -1%
Cc1cc(O)c(C(C)C)cc1N=Cc1ccc(N(C)C)cc1 | / | 45µM* | / | / | -18% | -4%
CC(C)NC(=O)c1sc(=S)n2c1[nH]c(=O)c1ccc(C(=O)NCCc3ccc(Cl)cc3)cc12 | / | -20% | -6% | 4% | 27µM* | ?
COc1ccc(N2CCN(C(=O)c3cc([N+](=O)[O-])ccc3N3CCN(CCO)CC3)CC2)cc1 | -6% | -8% | -15% | 1% | -3% | 22%
O=c1[nH]cc(S(=O)(=O)c2ccccc2)[nH]1 | 4% | -30% | -8% | 1% | 30µM* | 1%
CCCCC/C=C\C/C=C\C/C=C\CCCCC(=O)O | / | 40µM*! | 14µM*! | -7% | ? | ?
CN(C)c1ccc(/C=C/c2c([N+](=O)[O-])c(=O)n(C)c(=O)n2C)cc1 | / | -4% | -1% | -7% | -6% | 14%
CCn1c(C(=O)N2CCC(C(=O)N3CCN(c4cc(C)ccc4C)CC3)CC2)cc2sccc21 | / | 2% | -13% | / | / | 0%
O=C(NNc1cccc(Cl)n1)c1cccnc1Cl | -12% | -18% | 2% | -10% | -7% | 25%
COC(=O)c1c(NC(=O)C2CCCCC2C(=O)O)sc2c1CCCCC2 (stereo not drawn) | -6% | -15% | 1% | -4% | 24µM* | -1%
Cc1cccc(NC(=O)NC2CCCCCCC2)c1C | -1% | -13% | -4% | -4% | -4% | -11%
CCOc1ccc(C2=C(C(=O)CC)Sc3nncn3N2C(=O)CC)cc1 | / | -7% | -5% | / | / | 10%
CCC(=O)Nc1ccc(S(=O)(=O)Nc2cc(C)on2)cc1 | 4% | -3% | 6% | 1% | -4% | -3%
COc1cc(/C=N/NC(=S)Nc2cccc(S(=O)(=O)N(C)C)c2)ccc1O | 7% | -8% | -2% | -3% | -9% | 10µM*
O=C(Cc1ccc2c(c1)OCCO2)N1CCN(S(=O)(=O)c2cccc(C(F)(F)F)c2)CC1 | 21% | -12% | 5% | -1% | -4% | -15%
O=c1[nH][nH]c2c1[C@H](c1ccc(Cl)cc1)O[C@H](C1CC1)C2 | / | / | / | / | 12µM* | 23%
Cc1ccc(-c2cc(C(=O)NC3=NCCS3)c3cc(Br)ccc3n2)o1 | 7% | / | ? | 18% | / | /
Cc1ccc(-n2c(O)c(C=Nc3ccccc3-c3n[nH]c(=S)[nH]c3=O)c3ccccc3c2=O)cc1C | -1% | -1% | ? | -4% | 30µM* | 11%
CCOC(=O)c1c(NC(=O)COc2ccc(F)cc2)sc2c1CCC(C)C2 (stereo not drawn) | / | ? | -2% | / | / | -3%
Cc1ccccc1-c1cncnc1Nc1ccccc1 | / | 45µM* | -28% | / | / | /
CNC(=O)CSc1nc2cc(S(=O)(=O)Nc3ccc(OC)cc3)ccc2o1 | / | 4% | / | / | -9% | 17%
SMILES | PKM2 act | VDR inh | GCN5L2 inh | Mito fusion yeast | PLK1 PBD inh | GLS inh
CCOC(=S)SCC(=O)Nc1nc(C)c(C)s1 | -1% | ? | ? | -4% | ? | 4%
CCC(=O)Nc1cc(=O)[nH]c2nc(-c3ccc(Cl)cc3)nn12 | 0% | ? | -2% | 0% | 21µM* | ?
CCCNC(=O)c1ccc2c(=O)c(O)c(-c3ccc(C)cc3)[nH]c2c1 | -8% | -1% | -7% | 9% | 0% | 19%
Cn1nnnc1SCC(=O)NCc1cc([N+](=O)[O-])ccc1O | 2% | -6% | -7% | 2% | -10% | 5%
Cc1sc(NC(=O)C2CCCO2)c(C#N)c1C (stereo not drawn) | -2% | 7% | -6% | 10% | ? | 22%
COc1cc2c(cc1[N+](=O)[O-])-c1ccc([N+](=O)[O-])cc1C2=NNC(N)=S | / | / | / | / | 9.5µM* | -15%
Cc1ccc(C2C3=C(CCCC3=O)Nc3[nH]c(=S)[nH]c(=O)c32)cc1 (stereo not drawn) | 0% | 89µM* | 22µM* | 2% | ? | ?
O=C(CN1CCOCC1)Nc1ccc2c(c1)OCO2 | -4% | -14% | -2% | -5% | 11µM* | 10%
COc1ccc(NC(=O)CN(c2cc(C)cc(C)c2)S(=O)(=O)c2c(C)noc2C)cc1Cl | / | -3% | -7% | / | / | -10%
COc1cc([N+](=O)[O-])ccc1NC(=S)Nn1cnnc1 | -9% | ? | -18% | 4% | 9.5µM* | 3%
O=C(O)c1cc(O)c2c(c1)[C@H]([C@H]1c3cc(C(=O)O)cc(O)c3C(=O)c3c(O[C@@H]4OC(CO)C(O)C(O)C4O)cccc31)c1cccc(O[C@@H]3OC(CO)C(O)C(O)C3O)c1C2=O (stereo partly drawn) | / | 40µM* | 1.8µM* | / | / | -88%
COc1ccc(NC(=O)CN2CCN(CC(=O)Nc3ccc4c(c3)OCO4)CC2)cc1 | 2% | 7% | -1% | 2% | 0% | 6%
CN1C(=O)c2ccccc2C(O)c2ccccc21 (stereo not drawn) | / | -7% | / | / | -4% | -6%
COc1ccc(S(=O)(=O)N(C(=O)C(C)C)c2ccc3oc(=O)sc3c2)cc1 | ? | 79µM* | -6% | ? | -23% | -1%
C/C(=N\NC(=O)c1cccs1)c1cccnc1 | 3% | 79µM* | -6% | ? | 21µM* | ?
COc1ccc(C2NC(=S)N3C(c4ccc(OC)c(OC)c4)NC(=S)N23)cc1OC (stereo not drawn) | / | / | / | / | / | 1%

Source: PubChem BioAssay
